PubChem BioAssay (Tox21)
Results filed as inconclusive are left out. Calls of active or inactive are those of the source. Unless noted, calls follow the shape of the dose curve; as a rule, active = well fitted curve in the direction sought with a large enough effect in the repeat runs; inconclusive = weak or mixed curves; inactive = no such curve, though single readings can be large; an effect the other way counts as inactive or inconclusive.

Key:
[1] = qHTS assay to identify small molecule antagonists of the estrogen related receptor (ERR) signaling pathway - cell viability counter screen (AID 1224818);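 also: series mostly up to about 46 µM; viability measured after 17.5 h of compound exposure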
How it was run: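 After a 6 h pre-incubation, ERR cells were dosed by pin tool with compounds, positive/negative controls or DMSO alone. Following 17.5 h at 37 C and 30 min with CellTiter-Fluor, fluorescence was recorded.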

[2] = qHTS assay to identify small molecule antagonists of the estrogen related receptor (ERR) signaling pathway (AID 1224819; also: nearly all actives have a fitted effect of over 50% in size; also: potency is read from the fitted curve at half-maximal effect)
How it was run: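 Luminescence readout (One-Glo, 30 min, RT) of ERR cell line after 18 h compound exposure at 37 C; cells seeded 2,000/well, pre-incubated 6 h, compounds pinned from DMSO stocks.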

[3] = qHTS assay to identify small molecule agonists of the estrogen related receptor (ERR) signaling pathway (AID 1224820); also: potency is read from the fitted curve at half-maximal effect
How it was run: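 ERR reporter cell line (from NTP), 2,000 cells/well, incubated 6 h before compound addition, then 18 h at 37 C. Luminescence measured 30 min after One-Glo reagent at room temperature.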

[4] = system: estrogen-related receptor alpha (ERRalpha) with PGC-1alpha coactivator, human; test: qHTS assay to identify small molecule antagonists of the estrogen related receptor signaling pathway with the pleiotropic PPARgamma coactivator (PGC) (AID 1224821; calls by dose curve; also: nearly all actives have a fitted effect of over 50% in size; also: potency is read from the fitted curve at half-maximal effect)
How it was run: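 PGC/ERR reporter cell line, plated 6 h before compound addition, then exposed 18 h at 37 °C. Luciferase activity read by luminescence 30 min after One-Glo addition; decrease indicates antagonism.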

[5] = qHTS assay to identify small molecule antagonists of the estrogen related receptor signaling pathway with the pleiotropic PPARgamma coactivator (PGC) cell viability counter screen (AID 1224822;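 also: series mostly up to about 46 µM; viability read after 17.5 h compound exposure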)
How it was run: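 PGC/ERR cells were plated at 2,000 per well and allowed 6 h to settle before compound addition. Following 17.5 h at 37 C, CellTiter-Fluor reagent was added and fluorescence was read 30 min later.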

[6] = qHTS assay to identify small molecule agonists of the estrogen related receptor signaling pathway with the pleiotropic PPARgamma coactivator (PGC) (AID 1224823); also: potency is read from the fitted curve at half-maximal effect
How it was run: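 PGC/ERR reporter cells seeded 6 h, then exposed to compounds (23 nL in DMSO) for 18 h at 37 C. One-Glo luciferase luminescence read after 30 min at room temperature.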

Measured: Potency

NC(N)=NCCCCN=C(N)N
inactive: all assays above

CC1C(=O)N(C)C(=O)c2nc[nH]c21 (stereo not given)
inactive: all assays above

O=C(O)c1cc(=O)c2ccccc2[nH]1
inactive: all assays above

CN1C2CCCC1CC(NC(=O)c1nn(C)c3ccccc13)C2 (stereo not given)
inactive: all assays above

O=C(OCCN1CCOCC1)C1(c2ccccc2)CCCCC1
inactive: all assays above

CNc1cc(NS(=O)(=O)c2ccc(N)cc2)nc(NC)n1
inactive: all assays above

N[C@H](C(=O)O)[C@H](O)C(=O)O
inactive: all assays above

CCN(CC)CCNC(=O)c1ccc(NS(C)(=O)=O)cc1
inactive: all assays above

O=C(O)C1CN(CCCP(=O)(O)O)CCN1 (stereo not given)
inactive: all assays above

N#Cc1cc2nc(O)c(O)nc2cc1[N+](=O)[O-]
inactive: all assays above

O=C1c2c(O)cc(O)cc2OC(c2ccc(O)c(O)c2)C1O (stereo not given)
inactive: all assays above

O=C(O)c1cc2cc(Cc3cccnc3)ccc2o1
inactive: all assays above

NC(N)=N[C@@H](CCC(=O)O)C(=O)O
inactive: all assays above

CSc1nc(N)c2ncn([C@@H]3O[C@H](COP(=O)(O)OP(=O)(O)OP(=O)(O)O)C(O)[C@H]3O)c2n1 (stereo not given in full)
inactive: all assays above

N[C@@H](Cc1cnc[nH]1)C(=O)O
inactive: all assays above

NC(N)=NC(N)=Nc1cccc(Cl)c1
inactive: all assays above

Nc1nc(Nc2ccccc2)nc2c1ncn2[C@@H]1O[C@H](CO)C(O)[C@H]1O (stereo not given in full)
active: [6] 1.44 µM
inactive: all other assays above

COc1ccccc1N1CCN(CCCNc2c(C)c(=O)n(C)c(=O)n2C)CC1
inactive: all assays above

Nc1cc(Cl)c(NC2=NCCN2)c(Cl)c1
inactive: all assays above

CC(=O)N[C@H](C(=O)O)C(C)(C)SN=O
inactive: all assays above

CC[C@H]1OC(=O)[C@H](C)[C@@H](O[C@H]2C[C@@](C)(OC)[C@@H](O)[C@H](C)O2)[C@H](C)[C@@H](O[C@@H]2O[C@H](C)C[C@H](NC)[C@H]2O)[C@](C)(O)C[C@@H](C)CN(C)[C@H](C)[C@@H](O)[C@]1(C)O
inactive: all assays above

CNc1ncnc2c1ncn2[C@H]1C[C@H](OP(=O)(O)O)[C@@H](COP(=O)(O)O)O1
inactive: all assays above

CCCCCCC/C=C\CCCCCCCCC(=O)O
inactive: all assays above

Cc1cccc(C#Cc2ccccc2)n1
active: [3] 12.8 µM | [6] 9.44 µM
inactive: all other assays above

N[C@@H](Cc1ccc(O)c(I)c1)C(=O)O
inactive: all assays above

CC(C)(C)c1cc(/C=C(\C#N)C(N)=S)cc(C(C)(C)C)c1O
inactive: [1] | [3] | [6]
active: [2] 2.46 µM | [4] 2.11 µM
